The source made the active and inactive calls. Unless noted, the rule behind the calls is not given here.
Tests used:
[1] = system: XIP peptide (Xip251-270) binding; assay: small-molecule binders of XIP peptide, primary screen, biochemical, small-molecule microarray, fluorescence 635/667 nm, 0.1 µg/mL protein (AID 1182); details: fluorescent protein binding, 635 nm, higher = more signal, called active from +8 up or from −8 down
[2] = system: XIP peptide (Xip251-270); assay: small-molecule binders of XIP peptide, primary screen, biochemical, small-molecule microarray, fluorescence 635/667 nm, 0.5 µg/mL protein (AID 1183); details: small-molecule microarray binding, fluorescence 635 nm; higher = more signal
[3] = Plasmodium falciparum growth inhibition, primary screen, strain 3D7, DAPI fluorescence, 100 nL (AID 1184);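 note: parasites grown inside human red blood cells in medium with human serum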; details: P. falciparum 3D7 growth, 3 d, higher = more signal
[4] = target: Homeobox protein Hox-A13 (Mus musculus) (UniProt Q62424); assay: inhibitors of HoxA13-DNA binding, primary screen, biochemical, fluorescence polarization, labeled oligonucleotide (AID 1185); details: 15 min, higher = more signal, called active from +8 up or from −8 down
[5] = inhibitors of hydroxyurea-induced Chk1 phosphorylation, primary screen, imaging, HeLa, phospho-Chk1 antibody, percent positive cells (AID 1186); details: hydroxyurea-induced phospho-Chk1 immunofluorescence imaging, higher = more signal
[6] = inhibitors of hydroxyurea-induced Chk1 phosphorylation, primary screen, imaging, HeLa, phospho-Chk1 nuclear intensity (AID 1187); details: hydroxyurea-induced phospho-Chk1 immunofluorescence imaging, higher = more signal

Sequence of Homeobox protein Hox-A13 (Mus musculus) (Q62424 whole entry, looked up): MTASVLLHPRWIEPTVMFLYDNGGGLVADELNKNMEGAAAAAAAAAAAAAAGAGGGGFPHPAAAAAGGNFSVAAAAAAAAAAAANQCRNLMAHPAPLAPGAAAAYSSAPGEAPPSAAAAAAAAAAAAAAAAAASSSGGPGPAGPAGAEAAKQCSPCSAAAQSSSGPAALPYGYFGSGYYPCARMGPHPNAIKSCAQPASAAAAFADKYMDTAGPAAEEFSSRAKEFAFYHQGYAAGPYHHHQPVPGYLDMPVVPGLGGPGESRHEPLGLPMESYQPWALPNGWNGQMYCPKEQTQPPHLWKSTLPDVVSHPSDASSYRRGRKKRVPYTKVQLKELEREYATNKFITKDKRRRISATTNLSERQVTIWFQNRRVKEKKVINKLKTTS

| SMILES | composite z-score [1] | composite z-score [2] | z-score [3] | z-score [4] | z-score [5] | z-score [6] |
| --- | --- | --- | --- | --- | --- | --- |
| COC(=O)[C@@]1(Cc2ccc(OC)cc2)[C@H]2c3cc(C(=O)N(C)C)n(CCF)c3C[C@H]2CN1C(=O)c1ccccc1 | 0.0026 (inactive) | 0.449 | -1.65 | -3.59 (inactive) | 0.326 (inactive) | -0.241 (inactive) |
| C/C=C/[C@@H](CCn1cc([C@H](O)c2ccccc2)nn1)[Si](C)(C)c1ccc(OC)cc1 | 0.895 (inactive) | 0.778 | -0.689 | -6.33 (inactive) | 0.546 (inactive) | -0.159 (inactive) |
| Cc1cc(C)c(C(O)C2C=CC3C(=O)N(c4ccccc4)C(=O)C3N2Nc2ccc([N+](=O)[O-])cc2)c(C)c1 (stereo unspecified) | 0.756 (inactive) | 0.783 | -0.569 | -1.86 (inactive) | 0.487 (inactive) | 0.596 (inactive) |
| C=C(CCCC)/C(=C/C[C@H](OC(=O)c1ccncc1)c1ccc(CO)o1)c1cc(C(=O)OC)ccc1OC | 0.948 (inactive) | 0.71 | -0.138 | -5.29 (inactive) | -0.52 (inactive) | -1.02 (inactive) |
| N#Cc1ccc(NN2C(C(O)c3ccco3)C=CC3C(=O)N(c4ccccc4)C(=O)C32)cc1 (stereo unspecified) | -0.323 (inactive) | 0.347 | 1.1 | -1.96 (inactive) | -0.124 (inactive) | -0.228 (inactive) |
| C[N+](C)(C)CCCC[C@@H]1NC(=O)[C@@H]2C[C@H](C(=O)O)[C@H](c3cccc(OCCO)c3)N2C1=O | 1.36 (inactive) | 0.246 | -0.0179 | -3.69 (inactive) | 0.153 (inactive) | 0.16 (inactive) |
| CCOC(=O)C[C@H]1[C@H](OC(=O)c2ccc(C(=O)c3ccccc3)cc2)[C@@H](NC(=O)C2CCCCC2)c2cc(OCCCO)ccc2N1C(=O)Cc1ccc(OC)cc1 | 0.963 (inactive) | 0.242 | -1.12 | -2.28 (inactive) | 0.542 (inactive) | -0.129 (inactive) |
| CC(C)(C)OC(=O)CC[C@]1(C(=O)N2CCCCC2)N=C(c2ccc(OCCCO)cc2)O[C@H]1c1ccccc1CN=[N+]=[N-] | 1.25 (inactive) | 0.855 | -2.26 | -2.91 (inactive) | -0.692 (inactive) | -0.917 (inactive) |
| C[N+](C)(C)CCCCCCNC(=O)[C@@H]1C[C@@H]2C(=O)NCC(=O)N2[C@@H]1c1ccc(O)cc1 | 0.842 (inactive) | 0.87 | 0.627 | -1.98 (inactive) | 1.34 (inactive) | 0.992 (inactive) |
| C[C@H]1ON(c2ccccc2)[C@@H](c2ccccc2)[C@@H]1C(=O)N1C(=O)OC[C@@H]1c1ccccc1 | -0.222 (inactive) | 0.195 | -0.968 | -2.12 (inactive) | -0.134 (inactive) | -0.154 (inactive) |
| COCCOC(=O)N1C(=O)[C@@]2(c3cc(C#Cc4ccc(OC)cc4)ccc31)[C@H](C(=O)N1CCc3cc(OC)c(OC)cc3C1)[C@H]1C(=O)O[C@H](c3ccccc3)[C@H](c3ccccc3)N1[C@@H]2c1ccc(OCCO)cc1 | -0.266 (inactive) | 0.688 | -2.22 | 2.6 (inactive) | 0.0413 (inactive) | 0.277 (inactive) |
| CC(C)NC(=O)[C@@H]1c2ccccc2C(=O)N(Cc2cc(C(F)(F)F)cc(C(F)(F)F)c2)[C@H]1c1ccc(CO)cc1 | 1.14 (inactive) | 0.55 | -0.337 | -3.9 (inactive) | 0.349 (inactive) | 0.622 (inactive) |
| O=C1C[C@@](C(=O)O)(c2ccc([N+](=O)[O-])cc2)[C@@H](c2ccc(CO)cc2)N1CC12CC3CC(CC(C3)C1)C2 | 0.312 (inactive) | 0.748 | -0.626 | -3.96 (inactive) | -0.226 (inactive) | -0.715 (inactive) |
| [N-]=[N+]=NCc1ccccc1[C@H]1OC(c2ccc(OCCCO)cc2)=N[C@@]1(Cc1ccccc1N=[N+]=[N-])C(=O)N1CCCCC1 | 0.538 (inactive) | 0.831 | -2.15 | -0.972 (inactive) | -0.335 (inactive) | -0.35 (inactive) |
| C=C(COC)C(=O)CC[C@H](OC(=O)c1ccccc1-c1ccccc1C(=O)O)c1ccc(OCCO)cc1 | 0.0817 (inactive) | 0.264 | -1.84 | -5.78 (inactive) | -0.33 (inactive) | -0.537 (inactive) |
| COc1ccccc1CN1C(=O)c2ccccc2[C@@H](C(=O)NCC(C)C)[C@@H]1c1ccc(CO)cc1 | 0.25 (inactive) | 0.791 | -1.24 | -1.48 (inactive) | 0.0947 (inactive) | 0.525 (inactive) |
| C=CCN1C(=O)[C@@]2(O[C@@H](CCO)[C@H]([Si](C)(C)c3ccc(OC)cc3)[C@H]2C)c2cc(NC(=O)[C@H](C)O)ccc21 | 0.395 (inactive) | 0.603 | -2.83 | -5.68 (inactive) | -0.455 (inactive) | 0.18 (inactive) |
| COCCOC(=O)N1C(=O)[C@@]2(c3cc(C#CCCO)ccc31)[C@H](C(=O)NC[C@H](O)c1ccccc1)[C@H]1C(=O)O[C@H](c3ccccc3)[C@H](c3ccccc3)N1[C@@H]2c1ccccc1OCCO | 0.355 (inactive) | 0.564 | -0.89 | -2.38 (inactive) | 0.308 (inactive) | 0.431 (inactive) |
| COCCOC(=O)N1C(=O)[C@@]2(c3cc(C#CCC(C(=O)OC)C(=O)OC)ccc31)[C@H](c1ccc(OCCO)cc1)N1[C@H](c3ccccc3)[C@H](c3ccccc3)OC(=O)[C@H]1[C@@H]2C(N)=O | 0.335 (inactive) | 0.803 | -1.96 | -1.07 (inactive) | -0.154 (inactive) | 0.0321 (inactive) |
| COc1ccc(CCNC(=O)[C@@H]2c3ccccc3C(=O)N(Cc3ccccc3C(F)(F)F)[C@H]2c2ccc(CO)cc2)cc1 | -0.251 (inactive) | 0.766 | -0.756 | -3.85 (inactive) | 0.239 (inactive) | 0.61 (inactive) |
| CC1=C2[C@@H](CCc3ccccc3)OB(O)C[C@@H]2[C@@H]2C(=O)C=CC(=O)[C@@H]2C1 | -0.387 (inactive) | 0.403 | -1.15 | -6.24 (inactive) | 1.15 (inactive) | 1.1 (inactive) |
| O=C1c2ccccc2[C@](Cc2ccccc2I)(C(=O)NC2CC2)[C@H](c2ccc(CO)cc2)N1Cc1ccccc1Cl | 1.33 (inactive) | -0.154 | -1.03 | -4.21 (inactive) | 0.129 (inactive) | -0.341 (inactive) |
| C=CCNC(=O)[C@@H]1[C@H]2C(=O)O[C@H](c3ccccc3)[C@H](c3ccccc3)N2[C@H](c2ccc(O)cc2)[C@@]12C(=O)Nc1ccc(C#CCCO)cc12 | 3.57 (inactive) | 0.693 | -0.37 | -5.14 (inactive) | -0.154 (inactive) | -0.0542 (inactive) |
| C=CCC(OC(C)=O)[C@@H]1[C@@H](N(Cc2ccc(-c3cccc(C(F)(F)F)c3)o2)C(=O)c2cccc3ccccc23)c2cc(OCCCO)ccc2N1C(=O)c1ccc(-c2ccccc2)cc1 (stereo partly specified) | -0.0517 (inactive) | -0.131 | -3 | -2.39 (inactive) | -0.403 (inactive) | -0.16 (inactive) |
| CN(C)CCCCNC(=O)[C@H]1C[C@H]2C(=O)N[C@@H](CCCC[N+](C)(C)C)C(=O)N2[C@H]1c1cccc(OCCO)c1 | 1.42 (inactive) | 0.689 | -0.0344 | -3.83 (inactive) | -0.0589 (inactive) | -0.216 (inactive) |
| NC(=O)NCC#Cc1ccc2c(c1)[C@]1(C(=O)N2)[C@H](c2ccc(OCCO)cc2)N2[C@H](c3ccccc3)[C@H](c3ccccc3)OC(=O)[C@H]2[C@@H]1C(=O)N1CCCCCCC1 | 2.2 (inactive) | 0.501 | -0.765 | -9.12 (active) | -0.0375 (inactive) | -0.265 (inactive) |

— PubChem BioAssay
